# In all, about 39,000 compounds went through this assay and about 500 (1.3%) were called active. The entries come from a sample that favours actives as a whole.
# System: S. aureus RN4220
# Experiment: growth inhibition call (relative growth <= 0.2)
# Conditions: 50 µM
row,Structure (SMILES),growth inhibition call
1,C[C@H](CO)N1C[C@H](C)[C@@H](CN(C)Cc2ccc(-c3ccccc3)cc2)Oc2c(NC(=O)Nc3ccc(C(F)(F)F)cc3)cccc2C1=O,inactive
2,OCc1cn(-c2ccccc2)nn1,inactive
3,Nc1ccn([C@@H]2O[C@H](CO)[C@@H](O)C2(F)F)c(=O)n1,inactive
4,C[C@@H]1CCCCO[C@H](CN(C)Cc2ccc(Cl)c(Cl)c2)[C@H](C)CN([C@@H](C)CO)C(=O)c2cc(NC(=O)Nc3ccc4c(c3)OCO4)ccc2O1,inactive
5,COc1c(C)cc(-c2cc3c(c(-c4ccccc4)n2)[Si](C(C)C)(C(C)C)O[C@H]3c2ccccc2)cc1C,inactive
6,O=C(CCCCCNC(=O)OCc1ccc(CO[C@H]2C[C@@H](C3CCCCC3)C=C(C(=O)N3CCN(Cc4ccc5c(c4)OCO5)CC3)O2)cc1)NO,inactive
7,Nc1nnnn1-c1ccccc1,active
8,CC(C)=CCCC1(C)C=Cc2c(O)c3c(c(CC=C(C)C)c2O1)OC12C(=CCCC1C(C)(C)OC2(CC=C(C)C(=O)O)C(=O)O)C3=O (centres undefined),active
9,O=C(C[C@@H]1CC[C@H]2[C@@H](COC[C@H](O)CN2C(=O)Nc2cc(Cl)cc(Cl)c2)O1)N1CCOCC1,inactive
10,CCCN(C)C[C@H]1OCCCC[C@@H](C)Oc2ccc(NC(=O)Nc3ccc(C(F)(F)F)cc3)cc2C(=O)N([C@H](C)CO)C[C@H]1C,inactive
11,O=C(C[C@H]1CC[C@H]2[C@@H](COC[C@@H](O)CN2C(=O)Nc2cccc(Cl)c2)O1)NCc1ccccc1F,inactive
12,Cc1noc(C)c1NC(=O)Nc1ccc2c(c1)C(=O)N([C@@H](C)CO)C[C@H](C)[C@H](CN(C)S(=O)(=O)c1ccccc1)O2,inactive
13,Clc1ccc(CSC(Cn2ccnc2)c2ccc(Cl)cc2Cl)cc1.O=[N+]([O-])O (centres undefined),inactive
14,CNC[C@@H]1OCCCC[C@@H](C)Oc2ccc(NC(=O)Nc3ccc(C(F)(F)F)cc3)cc2C(=O)N([C@@H](C)CO)C[C@@H]1C,inactive
15,COc1ccc(NC(=O)N(C)C[C@H]2Oc3ccc(NC(=O)C4CC4)cc3C(=O)N([C@@H](C)CO)C[C@@H]2C)cc1,inactive
16,CCC(=O)Nc1ccc(Cl)cc1,inactive
17,C[C@H]1CN([C@@H](C)CO)S(=O)(=O)c2ccc(C#Cc3ccccc3)cc2O[C@@H]1CN(C)C(=O)CN(C)C,inactive
18,CC1CCC2(C)C(C=O)=CCCC2C1(C)CC1OC(O)C(=O)C12CO2 (centres undefined),active
19,C[C@@H]1CN([C@H](C)CO)C(=O)c2cccc(NC(=O)Nc3ccc(C(F)(F)F)cc3)c2O[C@@H]1CN(C)C(=O)NC1CCCCC1,inactive
20,Cc1noc(C)c1S(=O)(=O)Nc1ccc2c(c1)C(=O)N([C@@H](C)CO)C[C@@H](C)[C@@H](CN(C)S(C)(=O)=O)OCCCC[C@@H](C)O2,inactive
21,C[C@@H]1CN([C@@H](C)CO)C(=O)CCCn2nncc2CO[C@H]1CN(C)C(=O)Nc1ccc(C(C)(C)C)cc1,inactive
22,COC(=O)c1cn(CCNC(=O)[C@@H](NS(=O)(=O)c2ccc(C)cc2)C(C)C)nn1,inactive

row,Structure (SMILES),growth inhibition call
1,c1ccc(-c2nc(C34CC5CC(CC(C5)C3)C4)cs2)cc1,inactive
2,NC(=O)[C@H]1[C@@H]2C(=O)O[C@@H](c3ccccc3)[C@@H](c3ccccc3)N2[C@@H](c2ccccc2OCCO)[C@]12C(=O)Nc1ccc(C#CC3=CCCCC3)cc12,inactive
3,Cc1ccc(S(=O)(=O)Nc2cccc3c2O[C@H](CN(C)S(=O)(=O)c2ccc(F)cc2)[C@@H](C)CN([C@H](C)CO)C3=O)cc1,inactive
4,Cc1nn(C)c2c1[C@@H](c1ccc(C(F)(F)F)cc1)C(C#N)C(=N)O2 (some centres undefined),inactive
5,Cc1nnc(SCC2=C(C(=O)O)N3C(=O)[C@@H](N)[C@H]3SC2)s1,inactive
6,CC[C@@H]1OC(=O)C[C@@H](O)[C@H](C)[C@@H](O[C@@H]2O[C@H](C)[C@@H](O)[C@H](N(C)C)[C@H]2O)[C@@H](CCN2C[C@H](C)C[C@H](C)C2)C[C@@H](C)C(=O)/C=C/C(C)=C\[C@@H]1CO[C@@H]1O[C@H](C)[C@@H](O)[C@@H](OC)[C@H]1OC,active
7,NC(=O)c1cc[n+](CC2=C(C(=O)[O-])N3C(=O)C(NC(=O)Cc4cccs4)C3SC2)cc1 (centres undefined),active
8,CO[C@H](CN(C)S(=O)(=O)c1cn(C)cn1)[C@@H](C)CN(C(=O)Nc1ccc(C(F)(F)F)cc1)[C@@H](C)CO,active
9,N[C@@H]1CN(c2c(F)cc3c(=O)c(C(=O)O)cn([C@@H]4C[C@@H]4F)c3c2Cl)CC12CC2,inactive
10,Cc1cn([C@H]2C[C@H](O)[C@@H](CO)O2)c(=O)[nH]c1=O,inactive
11,COc1cc(N2CCC(N)CC2)ccc1Nc1ncc(Cl)c(-c2c[nH]c3ccccc23)n1,active
12,C[C@H](CO)N1C[C@H](C)[C@H](CN(C)Cc2cncnc2)Oc2ncc(C#C[C@@H](C)O)cc2C1=O,inactive
13,C[C@H]1CN([C@@H](C)CO)C(=O)c2cccc(NC(=O)Nc3ccc(C(F)(F)F)cc3)c2O[C@H]1CN(C)C(=O)Nc1ccc(F)cc1,inactive
14,O=C1CN(N=Cc2ccc([N+](=O)[O-])o2)C(=O)N1,active
15,Cc1cc(=O)[n+]2cccc(O)c2[nH]1,active
16,CN1C(=O)c2cc(NC(=O)c3cccs3)ccc2OC[C@@H]2O[C@@H](CC(=O)NCCN3CCCCC3)CC[C@@H]21,inactive
17,COC1(NC(=O)C(C(=O)[O-])c2ccc(O)cc2)C(=O)N2C(C(=O)[O-])=C(CSc3nnnn3C)COC21.[Na+].[Na+] (centres undefined),active
18,C[C@H]1CN([C@@H](C)CO)C(=O)c2cccc(NC(=O)NC3CCCCC3)c2O[C@H]1CN(C)C(=O)Nc1ccc(C(F)(F)F)cc1,inactive
19,CCCNC(=O)N1[C@@H]2Cn3c(cccc3=O)[C@H]1[C@@H](C(=O)NCC(F)(F)F)[C@@H]2CO,inactive
20,COC(=O)c1nc[nH]c1C(=O)OC,inactive
21,CCC1OC(=O)C(C)C(=O)C(C)C(OC2OC(C)CC(N(C)C)C2O)C(C)(OC)CC(C)C(=O)C(C)C2N(CCCCn3cnc(-c4cccnc4)c3)C(=O)OC12C (centres undefined),active
22,CCS(=O)(=O)Nc1ccc2c(c1)C(=O)N(C)C[C@H](OC)[C@@H](C)CN(Cc1nccs1)[C@H](C)CO2,inactive

row,Structure (SMILES),growth inhibition call
1,CC(C)NC(=O)N(C)C[C@@H]1Oc2ccc(NC(=O)C3CCCCC3)cc2CC(=O)N([C@H](C)CO)C[C@H]1C,inactive
2,COc1ccccc1CNC(=O)C[C@H]1CC[C@H]2[C@@H](COC[C@H](O)CN2C(=O)Nc2ccc(Cl)cc2)O1,active
3,COCCCOc1cc(C[C@@H](C[C@H](N)[C@@H](O)C[C@H](C(=O)NCC(C)(C)C(N)=O)C(C)C)C(C)C)ccc1OC,inactive
4,CCn1cc(C(=O)O)c(=O)c2cc(F)c(N3CCN(C(=S)Nc4cc(C(F)(F)F)ccc4Cl)CC3)cc21,inactive
5,C1CCC(C(CC2CCCCN2)C2CCCCC2)CC1.O=C(O)C=CC(=O)O (centres undefined),active
6,C[C@H]1CN([C@@H](C)CO)C(=O)c2cc(NC(=O)CCN3CCOCC3)ccc2O[C@@H]1CN(C)Cc1ccc2c(c1)OCO2,inactive
7,CN(C)c1cc(CNCC(C)(C)C)c(O)c2c1C[C@H]1C[C@H]3[C@H](N(C)C)C(=O)[C@H](C(N)=O)C(=O)[C@@]3(O)C(=O)[C@@H]1C2=O,active
8,CC(=O)Oc1cccc(C)c1 [meta-CRESYL ACETATE],inactive
9,C[C@@H]1CCCCO[C@@H](CN(C)C(=O)Nc2ccc3c(c2)OCO3)[C@H](C)CN([C@@H](C)CO)C(=O)c2cc(NC(=O)Nc3ccccc3)ccc2O1,inactive
10,NCCn1cccn1,inactive
11,Cc1noc(C)c1S(=O)(=O)N(C)C[C@@H]1Oc2ccc(NS(=O)(=O)c3ccc(F)cc3)cc2C(=O)N([C@H](C)CO)C[C@@H]1C,inactive
12,C[C@H](CO)N1C[C@H](C)[C@H](CN(C)Cc2ccc3c(c2)OCO3)Oc2c(NC(=O)C3CC3)cccc2C1=O,inactive
13,O=C(C[C@H]1CC[C@H]2[C@@H](COC[C@@H](O)CN2C(=O)Nc2cc(Cl)cc(Cl)c2)O1)N1CCOCC1,inactive
14,Cc1noc(C)c1NC(=O)Nc1ccc2c(c1)CC(=O)N([C@@H](C)CO)C[C@@H](C)[C@@H](CN(C)S(C)(=O)=O)O2,inactive
15,CC1(C)SC2C(NC(=O)C(N)c3ccccc3)C(=O)N2C1C(=O)[O-].[Na+] (centres undefined),inactive
16,O=C(CN1C(=O)c2cccc3cccc(c23)C1=O)N1CCN(CCN2C(=O)[C@@H]3[C@@H](C2=O)[C@@H]2C=C[C@@H]3C2)CC1,inactive
17,C[C@@H]1CCCCO[C@H](CN(C)C(=O)NC2CCCCC2)[C@H](C)CN([C@@H](C)CO)C(=O)c2cc(NS(=O)(=O)c3ccc(F)cc3)ccc2O1,inactive
18,C=C1C[C@@]23CC[C@@H]4[C@@](C)(CCC[C@@]4(C)C(=O)OC)[C@H]2CC[C@@H]1C3,inactive
19,Cc1occc1CN,inactive
20,O=C(C[C@H]1CC[C@H]2[C@@H](COC[C@@H](O)CN2C(=O)Nc2ccc(Cl)cc2)O1)NCCc1ccncc1,inactive

# Source: the antibiotic and cytotoxicity screens of Wong et al. (2023)
